MEKK2 mut-MEK5 = signal of MEK5 binding to mutant human MEKK2 PB1 domain. bead flow cytometry, Alexa488-MEK5 binding to MEKK2 mutant. AID 1530. percent response, % at 10 µM. 0.35% of 290,000 active; in the data active = percent response above about 24%, passing the limit was not always enough
VLA-4 inh = inhibition in a human VLA-4 binding assay | P13612 | VLA-4 expressing cells, ligand binding flow cytometry | inhibition, % (about 7 µM as worked out from the volumes in the protocol) | 0.2% of 330,000 active | AID 2557; in the data active = inhibition above about 50%
MEKK3 PB1 HTS = MEKK3-MEK5 PB1 interaction, increase or decrease | Q99759 | bead-based flow cytometry, Alexa488-MEK5 binding to MEKK3; actives lie on both sides; 0 = blocked by unlabeled MEK5, 100 = vehicle | binding response (% of control), % at 10 µM | 1.4% of 290,000 active | AID 1529;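 active = binding response more than 3 SD above or below the average of its plate-row segment, actives on both sides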;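 note: Alexa488 bead fluorescence after subtracting the streptavidin-only scavenger bead signal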
Target sequence (Q99759 whole entry, looked up): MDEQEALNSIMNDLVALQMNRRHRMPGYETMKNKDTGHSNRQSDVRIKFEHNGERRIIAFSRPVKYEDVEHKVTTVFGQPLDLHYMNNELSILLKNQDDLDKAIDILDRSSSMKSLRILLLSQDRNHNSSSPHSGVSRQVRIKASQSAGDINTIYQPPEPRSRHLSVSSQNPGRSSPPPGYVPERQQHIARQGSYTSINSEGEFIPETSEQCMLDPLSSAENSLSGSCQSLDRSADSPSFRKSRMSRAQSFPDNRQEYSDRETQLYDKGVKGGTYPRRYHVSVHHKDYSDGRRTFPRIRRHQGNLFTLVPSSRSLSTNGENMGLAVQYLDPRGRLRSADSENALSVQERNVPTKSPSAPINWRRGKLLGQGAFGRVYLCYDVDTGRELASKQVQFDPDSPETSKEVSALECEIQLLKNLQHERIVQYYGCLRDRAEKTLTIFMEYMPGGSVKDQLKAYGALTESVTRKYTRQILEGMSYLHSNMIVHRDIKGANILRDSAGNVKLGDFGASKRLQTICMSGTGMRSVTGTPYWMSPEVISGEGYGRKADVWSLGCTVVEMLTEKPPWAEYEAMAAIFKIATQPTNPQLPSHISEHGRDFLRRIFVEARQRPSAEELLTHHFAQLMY
MEKK2wt PB1 HTS = raises or lowers MEK5 binding to wildtype human MEKK2 PB1 domain; Q9Y2U5; AID 1531; bead flow cytometry, Alexa488-MEK5 binding to MEKK2 WT; actives lie on both sides; 1.1% of 290,000 active; binding response (% of control), % at 10 µM; in the data active = binding response below about 67% or above about 130%
MEKK2wt confirm = raises or lowers MEK5 binding to wildtype human MEKK2, retest | shares compounds with MEKK3 PB1 HTS | binding response (% of control), % at 10 µM | bead flow cytometry, Alexa488-MEK5 binding to MEKK2 WT; actives lie on both sides | 2.4% of 5,900 active | AID 1892; in the data active = binding response below about 16% or above about 210%; inactive = in between
MEKK2mut confirm = signal of MEK5 binding to mutant human MEKK2, retest | percent response, % at 10 µM | AID 1893 | bead flow cytometry, Alexa488-MEK5 binding to MEKK2 mutant | 2% of 5,900 active | shares compounds with MEKK3 PB1 HTS; in the data active = percent response mostly above about 71%, no sharp cut-off; inactive = mostly below about 38%;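 note: higher means compound restores mutant binding toward wildtype level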
MEKK3-MEK5 inh = confirmation of inhibitors of MEK5 binding to human MEKK3; shares compounds with MEKK3 PB1 HTS; bead flow cytometry, Alexa488-MEK5 binding to MEKK3; stronger effect = lower value; binding response (% of control), % at 10 µM; 1.8% of 5,900 active; AID 1894;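 active = binding response below 72% of control, or above a set upper limit, though filed actives all read lower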;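 note: 100% = DMSO only wells and 0% = binding blocked by excess unlabeled MEK5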
Numbers without * were called inactive; i = inactive; . = no result shown; [ ] = another dose, or the depositor's remark. The list is not random: actives were taken first. Their share in the collection is about 2.2%.

SMILES	MEKK2 mut-MEK5	VLA-4 inh	MEKK3 PB1 HTS	MEKK2wt PB1 HTS	MEKK2wt confirm	MEKK2mut confirm	MEKK3-MEK5 inh
CC(C)OCC(O)CN1CCN(CCN2C(=O)c3cccc4cccc(c34)C2=O)CC1 (centres undefined)	3	-6	101	100	.	.	.
CN(C)c1ccc([N+](=O)[O-])cc1C(=O)O	0	-9	129*	108	100	-3	99
N=C1C=CC=C2C1=NC1(CCCCC1)N2O	-21	-12	2.0*[inhibitor]	2.0*[inhibitor]	84	-6	87
N#CNC(N)=Nc1cccc(Cl)c1	8	-3	122*	126	101	-2	100
O=C(Nc1ccc(C(=O)N2CCCCC2)cc1)c1ccc([N+](=O)[O-])cc1	1	9	95	103	.	.	.
O=C(NCCO)c1cc2c([nH]c3ccccc32)c(-c2ccccc2)n1	1	-3	100	101	.	.	.
NC(=O)CSc1nnc(COc2ccccc2)n1Cc1ccco1	0	22	131*	120	96	-3	97
Nc1ccc(Nc2ccccc2N)cc1	-3	-70	60*[inhibitor]	69	78	7	60*
Cc1ccc(S(=O)(=O)NCc2ccc3[nH]c(C)cc3c2)cc1	0	4	78	101	.	.	.
CC(C)Sc1nc2ccccc2n2cnnc12	1	9	105	104	.	.	.
O=C(O)c1ccc(-c2nnc(-c3ccccc3)o2)cc1	4	8	98	98	.	.	.
CC(=O)NCC1CCN(C(=O)C2CCC(=O)N(CCc3cccc(F)c3)C2)CC1 (centres undefined)	2	10	98	100	.	.	.
O=c1[nH]cnc2onc(-c3ccc(F)cc3)c12	4	2	104	107	.	.	.
Cc1ccc(S(=O)(=O)NC(CC(=O)NCC2CCCO2)c2ccccc2)cc1 (centres undefined)	-1	0	102	97	.	.	.
O=C(NCCC1=CCCCC1)c1cc(S(=O)(=O)N2CCOCC2)ccc1F	.	10	.	.	.	.	.
CCOC(=O)/C(N=Nc1c(Br)cc(Br)cc1Br)=C(\C)O	5	-6	126*	120	95	3	93
S=c1nc[nH]c2c1[nH]c1ccccc12	4	14	120	117	.	.	.
Cc1ccc(OCC(=O)N2CCN(C(=O)CCC3CCCC3)CC2)cc1	7	-6	108	112	.	.	.
COc1cc(CN(C2CCCCC2C)S(=O)(=O)c2ccc(S(=O)(=O)NC3CC3)cc2)cc(OC)c1OC (centres undefined)	-2	0	111	114	.	.	.
Cc1cccc(NC(=S)NCc2ccc3c(c2)cc(C)n3C)c1C	5	-26	78*[inhibitor]	66*[inhibitor]	104	1	103
Cc1ccc(NC(=S)N(CCN2CCCCC2)Cc2ccco2)cc1	-3	-5	91	96	.	.	.
CCCCc1ccc(NC(=S)NCCN2CCOCC2)cc1	0	7	99	99	.	.	.
CC(C)N1CCc2c(sc(NC(=O)c3nc4ccccc4s3)c2C(N)=O)C1	6	-17	107	106	.	.	.
Cc1ccc(C(=O)NCC(=O)NCCc2ccc(S(N)(=O)=O)cc2)s1	-31	0	34*[inhibitor]	38*[inhibitor]	100	5	101
COc1cccc(-c2nc(N)nc(SC)c2C#N)c1	5	21	104	102	.	.	.
SMILES	MEKK2 mut-MEK5	VLA-4 inh	MEKK3 PB1 HTS	MEKK2wt PB1 HTS	MEKK2wt confirm	MEKK2mut confirm	MEKK3-MEK5 inh
Cc1ccc(N2CC(C(=O)NCCc3ccc(S(N)(=O)=O)cc3)CC2=O)cc1 (centres undefined)	-14	-8	77*[inhibitor]	86	105	2	103
c1ccc(-c2cc(-c3ccccc3)on2)cc1	27	-2	130*	129	109	15	107
O=C1CCN(CCc2ccccc2)CCN1[C@H](CSc1ccccc1)Cc1ccccc1	1	15	101	112	.	.	.
Cc1cc(OCc2cc(C(=O)NCCN3CCCCC3CO)no2)cc(C)c1Cl (centres undefined)	19	10	106	136*	133	18	106
O=C(COc1ccc(Cl)cc1)Nc1ccc2c(c1)CCC2	-1	-12	75*[inhibitor]	100	98	-4	96
O=c1oc2ccccc2c(NCc2ccccc2F)c1[N+](=O)[O-]	-1	14	136*	105	115	9	107
COc1ccc(-c2ccc(SCC(=O)N3c4ccccc4CC3C)nn2)cc1OC (centres undefined)	9	-13	122*	117	107	2	100
CCOC(=O)C1CCN(S(=O)(=O)c2ccc(-c3ccccn3)s2)CC1	25	7	130*	129	99	-3	101
N#Cc1cccc(NS(=O)(=O)c2ccc(S(=O)(=O)N3CCOCC3)cc2)c1	.	0	.	.	.	.	.
CN1CCN(CCCNC(=O)c2ccc(/C=C3/Sc4ccccc4N(Cc4cccc(Cl)c4)C3=O)cc2)CC1	65*	.	108	224*	209*	73*	110
Cc1nc(N)sc1-c1csc(Nc2ncccn2)n1	-15	.	35*[inhibitor]	50	46	-29	43*
O=C(O)C(=O)Nc1ccc(NC(=O)C(c2ccccc2)c2ccccc2)cc1	-51	25	2.0*[inhibitor]	3.0*[inhibitor]	99	4	103
CCN1/C(=C\C=C(C(C)=O)C(C)=O)Sc2ccccc21	-12	-5	95	87	.	.	.
COc1ccccc1N1CCN(C(=O)C(=O)c2c(C)[nH]c3ccccc23)CC1	-1	7	98	99	.	.	.
COc1ccc(Cc2nnc(N/N=C(\C)c3ccccc3)[nH]c2=O)cc1OC	1	13	99	102	.	.	.
Cc1ccc(C(=O)C2(C)C3c4cc(Br)ccc4OC(=O)C32C(=O)c2ccco2)cc1 (centres undefined)	-42	-1	24*[inhibitor]	39*[inhibitor]	96	-6	96
Nc1cc(S(=O)(=O)Nc2cc(Cl)ccc2Cl)ccc1N1CCCC1	-21	-3	36*[inhibitor]	40*[inhibitor]	101	9	100
COc1ccc(C(C)=O)cc1COC(=O)c1ccc2ccccc2n1	-1	2	129*	107	102	3	102

Compound activity from PubChem.
